Laboratory results reported in PubChem BioAssay.
A number with no mark means an inactive call. How the calls were made is not given here.

biological target: Pantothenate synthetase (Mycobacterium tuberculosis (strain ATCC 25618 / H37Rv)) (UniProt P9WIL5); test: Recombinant Mtb pantothenate synthetase (PanC) inhibitors, coupled enzyme, confirmatory (AID 375); settings: coupled enzyme assay; at 10 µM, hits give high values;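 further: 0% = full reaction with vehicle and 100% = no enzyme background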
Sequence (P9WIL5 whole entry, looked up): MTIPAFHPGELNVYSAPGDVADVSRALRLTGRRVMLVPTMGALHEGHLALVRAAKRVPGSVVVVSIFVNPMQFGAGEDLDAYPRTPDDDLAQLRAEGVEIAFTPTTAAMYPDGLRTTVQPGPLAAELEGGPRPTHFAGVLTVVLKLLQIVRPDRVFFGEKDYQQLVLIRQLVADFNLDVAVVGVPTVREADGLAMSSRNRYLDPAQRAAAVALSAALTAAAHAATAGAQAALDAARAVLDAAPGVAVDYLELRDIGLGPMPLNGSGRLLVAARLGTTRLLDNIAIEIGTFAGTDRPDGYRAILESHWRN

SMILES	inhibition [%]
COc1cc(OC)cc(C(=O)N2c3ccc(F)cc3CCC2C)c1 (stereo not given)	0
COCCn1c(SCC(=O)N2CCc3ccccc32)nc2c(c1=O)SC(C)C2 (stereo not given)	1
COC(=O)C1=CN(C(C)C)C=C(C(=O)OC)C1c1cc2c(cc1Br)OCO2	0
CC(C)Cn1cc(C(=O)NCC2CCCO2)c2c3ccccc3n(C)c2c1=O (stereo not given)	4
Cc1cccc2cc(CN(Cc3nnnn3Cc3ccco3)C3CCCC3)c3nnnn3c12	3
Nc1nnc(SCc2cc3c(cc2Cl)OCO3)s1	7
Cc1c(=O)n(OCc2ccccn2)c2ccccc2[n+]1[O-]	0
CCOC(=O)c1cnc(SC2CC(=O)N(c3ccc(OC)c(OC)c3)C2=O)nc1N (stereo not given)	0
c1ccc2c(Cn3ccnc3)c[nH]c2c1	0
CCOC(=O)CNC(=O)CSc1nc(N(C)C)nc(N2CCOCC2)n1	6
COc1ccc(C(=O)Nc2nncs2)c(OC)c1	3
CCOC(=O)C1=C(c2ccccc2)NC(=O)NC1c1ccc(N(C)C)cc1 (stereo not given)	0
COc1ccccc1Cn1c(-c2ccco2)nc2nc3ccccc3nc21	0
COc1ccccc1CNS(=O)(=O)c1ccc(NC(C)=O)cc1	0
c1ccc(N2CCN(Cc3ccnc4ccccc34)CC2)cc1	2
O=C(Nc1nnc(SCC(=O)N2CCCCC2)s1)C1CCCCC1	5
O=C(CN1CCN(c2nc(-c3ccc(F)cc3)cs2)CC1)NCc1ccc2c(c1)OCO2	5
CN(C)CCNC(=O)c1ccc(COCC(F)(F)F)cc1	0
CCOc1ccc2c(O)csc2c1	0
C=CCSc1nc2c(c(=O)[nH]c(=O)n2C)n1C(C)C	0

SMILES	inhibition [%]
CN1C(=O)CCC1(O)c1ccccc1 (stereo not given)	0
CC(=O)NS(=O)(=O)c1ccc(N)cc1	2
CCOC(=O)c1cc(-c2ccc(Cl)s2)nc2c1c(C)nn2C	0
CC(=O)Nc1sc2c(c1CN1CCN(c3ccccn3)CC1)CCCC2	2
CSc1ccccc1NC(=O)c1c(Br)cnn1C	0
CCNC(=O)N(C(=O)NCC)n1c(C)nnc1C	0
C=CCSc1nnc(-c2cccnc2)o1	0
Cn1c(SCC(=O)Nc2ccc(F)cc2)nnc1-c1cccnc1	0
Cc1ccc(S(=O)(=O)NCCOC(=O)Nc2sc(=S)n(C)c2C)cc1	0
COc1ccc(NC(=O)C2CCCN2S(=O)(=O)c2cccc3cccnc23)c(OC)c1 (stereo not given)	6
Nc1nc(NCc2ccco2)nn1-c1ccccc1	0
COc1ccc(N2CCN(C(c3cccs3)C(C)NC(=O)c3ccco3)CC2)cc1 (stereo not given)	0
COc1ccc(-c2cnc(SCC(=O)Nc3ccc4c(c3)OCO4)n2Cc2ccco2)cc1	0
CCCc1cc(C(=O)Nc2sc3c(c2C#N)CCC3)no1	7
O=c1c2nnn(Cc3ccc(Cl)cc3)c2ncn1Cc1ccc(F)cc1	0
N#Cc1nc(-c2cccs2)oc1NCc1ccc(Cl)cc1	0
CCOC(=O)c1cccc(NC(=O)C2CCN(S(=O)(=O)c3cccs3)CC2)c1	0
Cc1cccc(-c2nc(CN3CCCC(C(=O)NC4CCCC4)C3)c(C)o2)c1 (stereo not given)	0
Cc1nc2sc3c(c2c(=O)o1)CCC3	2
Cc1cc2n(n1)C(c1ccccc1)Nc1ccccc1-2 (stereo not given)	7
